Reference: PubChem BioAssay AID1159580 (chemical genetic matrix, 2015)
“And” between values parts separate entries of the source, which are not always exact repeats. Equal values may be shown once. In all, about 5,500 compounds went through this assay and about 2,000 (36%) were called active. Inconclusive results (about 18%) are left out. Cut-off read from the data, not from the text of the source: active = normalized growth mostly below about 0.91 (no sharp cut-off); inconclusive = no clear call, values can overlap the other calls; inactive = mostly above about 0.92. The list shows a part of the results.

Assay: chemical genetic growth profiling, strain panel (AID 1159580);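 note: tested at 20 µM; growth read once vehicle control cultures reached saturation at 30 °C; 1 = growth at the plate median or of vehicle wells; lower values mean less growth of the strain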
Settings: S. cerevisiae deletion strains, growth OD

Measured: normalized growth

CC(=O)Oc1cccc(O)c1
inactive: locus YAL021C, strain ccr4, hits give low values 1 | locus YAL026C, strain drs2, hits give low values 1.04 | locus YAL030W, strain snc1, hits give low values 1.01 | locus YBL061C, strain skt5, hits give low values 1.02 | locus YBR009C, strain hhf1, hits give low values 1.01 | locus YBR021W, strain FUR4, hits give low values 0.973 | locus YBR023C, strain chs3, hits give low values 1.03 | locus YBR171W, strain sec66, hits give low values 1.03 | locus YBR229C, strain ROT2, hits give low values 1 | locus YBR231C, strain swc5, hits give low values 1.03 | locus YBR279W, strain paf1, hits give low values 1.02 | locus YCL011C, strain gbp2, hits give low values 1.02 | locus YCL016C, strain dcc1, hits give low values 1.01 | locus YCL029C, strain bik1, hits give low values 1.01 | locus YCL069W, strain vba3, hits give low values 1.03 | locus YCR088W, strain abp1, hits give low values 1.02 | locus YDL005C, strain med2, hits give low values 1.03 | locus YDL035C, strain GPR1, hits give low values 1.01 | locus YDL040C, strain nat1, hits give low values 1.02 | locus YDL074C, strain BRE1, hits give low values 0.996 | locus YDL101C, strain DUN1, hits give low values 1.01 | locus YDL134C, strain PPH21, hits give low values 1.01 | locus YDL185W, strain tfp1, hits give low values 1.03 | locus YDL192W, strain arf1, hits give low values 1.02 | locus YDR001C, strain nth1, hits give low values 1.02 | locus YDR069C, strain doa4, hits give low values 1.03 | locus YDR101C, strain arx1, hits give low values 0.996 | locus YDR137W, strain rgp1, hits give low values 1.05 | locus YDR159W, strain sac3, hits give low values 1.05 | locus YDR162C, strain NBP2, hits give low values 1.02 | locus YDR195W, strain ref2 1.03 | locus YDR297W, strain sur2, hits give low values 1.04 | locus YDR318W, strain mcm21, hits give low values 1.01 | locus YDR334W, strain swr1, hits give low values 1.01 | locus YDR335W, strain msn5, hits give low values 1.01 | locus YDR388W, hits give low values 1.02 | locus YDR392W, strain spt3, hits give low values 1.01 | locus YDR502C, strain sam2, hits give low values 1.03 | locus YEL003W, strain gim4, hits give low values 1.02 | locus YEL037C, strain rad23, hits give low values 1.02 | locus YEL061C, strain CIN8 (second series), hits give low values 1.02 | locus YEL061C, strain CIN8, hits give low values 1.01 | locus YER015W, strain faa2, hits give low values 1.02 | locus YER110C, hits give low values 1.03 | locus YER111C, strain swi4, hits give low values 1.02 | locus YER155C, strain BEM2 (second series), hits give low values 1.02 | locus YER155C, strain BEM2, hits give low values 0.996 | locus YER167W, strain BCK2, hits give low values 1 | locus YFR010W, strain ubp6, hits give low values 1.04 | locus YGL078C, strain dbp3, hits give low values 1.02 | locus YGL086W, strain mad1, hits give low values 0.999 | locus YGL167C, strain pmr1, hits give low values 1.02 | locus YGL173C, strain kem1, hits give low values 1.04 | locus YGL227W, strain vid30, hits give low values 1.02 | locus YGL240W, strain doc1, hits give low values 1.02 | locus YGL248W, strain PDE1, hits give low values 1.01 | locus YGL253W, strain hxk2, hits give low values 1.02 | locus YGR078C, strain PAC10, hits give low values 1 | locus YGR135W, strain pre9, hits give low values 1.03 | locus YGR229C, strain SMI1, hits give low values 1 | locus YGR252W, strain gcn5, hits give low values 1.06 | locus YHR013C, strain ard1, hits give low values 1.02 | locus YHR027C, strain rpn1, hits give low values 1.02 | locus YHR030C, strain SLT2, hits give low values 1.01 and 0.949 | locus YHR079C, strain IRE1 (second series), hits give low values 1.01 | locus YHR079C, strain IRE1, hits give low values 0.967 | locus YHR094C, strain hxt1, hits give low values 1.01 | locus YHR129C, strain ARP1, hits give low values 1.01 | locus YHR142W, strain chs7, hits give low values 1.03 | locus YHR200W, strain rpn10, hits give low values 1.02 | locus YIL066C, strain RNR3, hits give low values 1 | locus YIL073C, strain SPO22, hits give low values 1.04 | locus YIL125W, strain kgd1, hits give low values 1.01 | locus YIR030C, strain dcg1, hits give low values 1.01 | locus YJL092W, strain hpr5, hits give low values 1.02 | locus YJL095W, strain BCK1 (second series), hits give low values 1.02 | locus YJL095W, strain BCK1, hits give low values 1.01 and 0.974 | locus YJL115W, strain asf1, hits give low values 1.01 | locus YJL129C, strain trk1, hits give low values 1.04 | locus YJL134W, strain LCB3, hits give low values 1.01 | locus YJL154C, strain vps35, hits give low values 1.02 | locus YJL164C, strain tpk1, hits give low values 1.01 | locus YJL166W, strain qcr8, hits give low values 1.03 | locus YJL168C, strain set2, hits give low values 1.02 | locus YJL187C, strain SWE1 (second series), hits give low values 1.01 | locus YJL187C, strain SWE1, hits give low values 1.02 | locus YJR043C, strain POL32, hits give low values 0.999 | locus YJR066W, strain TOR1, hits give low values 0.96
